VCAM1 TNFa pot: enhances TNF alpha induced VCAM1 expression in HUVEC. HUVEC TNFa-stimulated VCAM-1 immunofluorescence, high-content imaging; scaled per plate to unstimulated/TNFa-only wells. activation, % at 2 µM. hit rate 0.19% among 93,000. AID 808;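 active = activation above the screen mean plus 3 SD, with well images confirming the hit on visual review, cut at about 28% in these data, passing the limit was not always enough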;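 also: signal is the number of cytoplasmic VCAM-1 stained grains per positive cell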
VCAM1 pot conf: potentiators of TNFa-induced VCAM1 expression, confirmation, imaging, HUVEC, triplicate retest; shares compounds with VCAM1 TNFa pot; HUVEC TNFa-stimulated VCAM-1 immunofluorescence imaging; activation, % at 2 µM; 230 tested, under 10 active;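 active = activation above 30% in triplicate retests at 2 µM, then confirmed by visual review of the well images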
Of the large screens only hits and unclear results are named; the others gave an inactive call (follow-up assays come after a bar, where shown). The entries come from a sample that favours hits as a whole.

COc1cc(OC)cc(-c2nnc(SCC(=O)N3c4ccccc4Sc4ccccc43)o2)c1	none
CCOC(=O)Cc1csc(NC(=O)CSc2nc(N)c3c(C)c(C)sc3n2)n1	VCAM1 TNFa pot 32.6 | VCAM1 pot conf inactive
O=C(CCN1CCc2ccccc21)c1ccc2c(c1)OCCO2	VCAM1 TNFa pot 67.4 | VCAM1 pot conf inactive
Cc1nnc(NC(=O)CSc2nccn2C)s1	none
CC(C)(C)N1CC2(c3ccccc3)CN(C(C)(C)C)CC(c3ccccc3)(C1)C2=O	none
Cc1cc2nc(-c3ccc(NC(=O)C(C)C)cc3)oc2cc1C	VCAM1 TNFa pot 58 | VCAM1 pot conf inactive
CCNc1nc(NCc2ccccc2)nc(Oc2ccc(=O)[nH]n2)n1	none
COc1ccccc1C(=O)Nc1cccc(SC)c1	VCAM1 TNFa pot 51 | VCAM1 pot conf inactive
COC1(c2ccccc2)NC(=S)NN=C1c1ccccc1 (configuration not stated)	none
O=C(Cc1ccsc1-c1ccccc1)NO	none
Cn1c(-c2ccc3c(c2)OCO3)cnc1NCc1ccccc1	VCAM1 TNFa pot 50.9 | VCAM1 pot conf inactive
O=C1/C(=C/c2cccc3ccccc23)CCCc2ccccc21	none
CCCSc1nnc(-c2cnn(-c3ccccc3)c2-n2cccc2)n1C	VCAM1 TNFa pot 36.2 | VCAM1 pot conf inactive
Cn1c(NCc2c[nH]c3ccccc23)nc2ccccc21	none
CC(C)(C)S(=O)c1cccs1 (configuration not stated)	none
CC1CC1C(=O)OCC(=O)NC(=O)NCc1ccco1 (configuration not stated)	none
CCn1c(=O)cc(OCC(=O)NCc2ccco2)c2ccccc21	none
O=C(NC1CCCc2ccccc21)c1cncc(Br)c1 (configuration not stated)	none
O=C(CCc1ccccc1)Nc1ccc(N2CCOCC2)c(Cl)c1	none
CCC1CCCCN1C(=O)CSc1nnc(-c2ccc3c(c2)OCCO3)o1 (configuration not stated)	none
COC(=O)c1nn(-c2ccc(Cl)cc2)c(=O)cc1Sc1ccccn1	none
Cn1c(SCC(=O)CC(=O)Nc2ccccc2)nnc1-c1ccc(O)cc1	none
C=C(C)C1CC=C(C)/C(=N/NC(=O)COc2cccc3ccccc23)C1 (configuration not stated)	none
CC1CCc2c(sc3ncnc(N4CCN(S(=O)(=O)c5cccc6nonc56)CC4)c23)C1 (configuration not stated)	none
O=C(CSc1nnc(-c2ccccc2O)o1)N1CCc2ccccc2C1	VCAM1 TNFa pot 32 | VCAM1 pot conf inactive
CC(=O)Nc1sc2c(c1CN1CCN(c3ccc(F)cc3)CC1)CCCC2	none
O=C(COc1ccc2ccccc2c1)N1CCN(c2ccccc2O)CC1	none
CC(=O)c1c(C(C)=O)c(C)n(CCCCn2c(C)c(C(C)=O)c(C(C)=O)c2C)c1C	none
Fc1cccc(-c2nn[nH]n2)c1	VCAM1 TNFa pot 30.8 | VCAM1 pot conf inactive
Cc1ccc(Oc2ncccc2/C=N/OCc2ccc(Cl)c(Cl)c2)cc1	none
O=C(Nc1ccc(F)cc1)N1CCn2c(nc3ccccc32)C1	none
CCCCC(=O)Nc1ccccc1C(=O)N1CCOCC1	none
Cc1cc(=O)oc2ccc(OCC(=O)N3CCC(C)CC3)cc12	none
Cc1ccc(NC(=O)CN(C)CC(=O)Nc2c(C)cccc2C)c(Br)c1	none
CC(C)NC(=O)c1ccccc1NC(=O)CCc1ccccc1	none
Cc1ccc2nc(SCC(=O)Nc3ccc4c(c3)OCCO4)[nH]c2c1	none
O=C(Cc1ccc(Cl)cc1)Nc1ccccc1CO	none
O=C(NC(C(=O)c1ccccc1)n1ccc(=O)[nH]c1=O)c1ccccc1 (configuration not stated)	none
O=S(=O)(NCc1ccco1)c1ccc(S(=O)(=O)N2CCCCC2)cc1	none
COc1cccc2c(=O)n(CC(=O)Nc3ccccc3F)ccc12	none
Cc1ccc(S(=O)(=O)NCC(c2ccccc2)N2CCN(CCC#N)CC2)cc1 (configuration not stated)	none
CC(C)(C)NC(=O)C(=O)NNC(=O)C12CC3CC(CC(C3)C1)C2	none
CC(=O)c1ccc(N2CCN(S(=O)(=O)c3cccc(S(=O)(=O)N4CCOCC4)c3)CC2)cc1	none
O=C(O)c1ccc(NC(CSCc2cccc(F)c2)C(=O)O)c([N+](=O)[O-])c1 (configuration not stated)	none
COc1ccc(C(=O)/C(C)=N/O)cc1OC	none
Cn1c(SCC(=O)NC2CC2)nnc1-c1cccc(NC(=O)c2ccccc2F)c1	none
N=C1C(=O)OCC1c1cc(Cl)ccc1NC(=O)Nc1ccccc1 (configuration not stated)	none
CCOC(=O)Cc1csc(/C(=N/O)C(N)=O)n1	none
COc1cccc(/C=C/C(=C2\C(=O)N(c3ccccc3)N=C2C)c2ccc(Br)cc2)c1OC	none
CCn1c(SCc2nc(-c3cccs3)no2)nnc1-c1c[nH]c2ccccc12	none
CCOC(=O)C1CCCN(S(=O)(=O)c2ccc(F)c(C(=O)Nc3ccc(F)c(F)c3)c2)C1 (configuration not stated)	none
Cc1ccc(-c2nnc(SCC(=O)CC(=O)Nc3ccccc3)n2C)cc1	none
O=C(NC1CCCCC1)C1CCCN1S(=O)(=O)c1cccc2nsnc12 (configuration not stated)	none
O=C(Nc1ccc(N2CCOCC2)c(Cl)c1)c1cccnc1	VCAM1 TNFa pot 56 | VCAM1 pot conf inactive
O=C(COc1ccccc1)Nc1ccc(OC(F)(F)C(F)F)c(NC(=O)COc2ccccc2)c1	none
CC(C)(C)C1CCC2(CC1)C(Nc1cccc(C(F)(F)F)c1)=NC(=S)N2CC#N (configuration not stated)	VCAM1 TNFa pot inconclusive | VCAM1 pot conf inactive
O=C(COc1ccc2ccccc2c1Br)Nn1cnnc1	none
Cc1ccc(-c2nn(-c3ccccc3)cc2C2CC(c3cccs3)=NN2C(=O)CCCC(=O)O)cc1 (configuration not stated)	VCAM1 TNFa pot 30 | VCAM1 pot conf inactive
CC(C(=O)Nc1ccccc1Sc1ccccc1)N(c1ccccc1)S(C)(=O)=O (configuration not stated)	none
CC(C)(C)NC(=O)C(c1ccccc1)N(C(=O)C1CSC(=O)C1)c1ccccc1 (configuration not stated)	none
O=C(NC(Cc1ccccc1)C(=O)O)c1ccc(S(=O)(=O)N2CCCCC2)cc1 (configuration not stated)	none
CCSc1nc(O)c(Cc2ccccc2)c(=O)[nH]1	none
Cn1cnnc1SCC(=O)Nc1ccccc1C(=O)NC1CC1	VCAM1 TNFa pot 36 | VCAM1 pot conf inactive
CCc1c(C)nc(SC)n(CC#N)c1=O	none
CC1N(O)C(C)(C)C(c2ccccc2)=[N+]1[O-] (configuration not stated)	none
Cc1cccc(Cn2c(C(=O)OC(C)C)cc3c2ccn3C)c1	none
CCOc1ccc2ccccc2c1/C=N/n1cncn1	none
CCOC(=O)Cc1csc(NC(=O)COc2ccccc2OCC)n1	none
C/C(=N\Nc1nc2c(s1)CCCC2)c1ccccc1	none
Cc1ncoc1C(=O)Nc1ccc2c(c1)OCCO2	VCAM1 TNFa pot 81.0 | VCAM1 pot conf inactive
Cc1cc(S(=O)(=O)N2CCCC2)ccc1OCC(=O)NCc1ccco1	none
CCCCNC(=O)CSc1nc2ccccc2c(=O)n1Cc1ccc2c(c1)OCO2	none
O=C(Oc1cccc2c(OC(=O)N3CCCC3)cccc12)N1CCCC1	none
Cc1cc(NC(=O)CSc2nc3ccccc3c(=O)n2C2CCCC2)no1	none
C=CCNc1sc(C(=O)C2CC2)c(N)c1C#N	VCAM1 TNFa pot 30.1 | VCAM1 pot conf inactive
